Bioassay records (PubChem BioAssay)
IL1B NFkB pot – enhances IL-1B driven NFkB nuclear translocation; HUVEC IL-1B NFkB p65 nuclear translocation imaging; activation, % at 2 µM; 94,000 compounds, 0.3% hits; AID 819;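 active = activation above 40%, about the mean plus 3 SD, also judged a hit on visual image review; inconclusive = activation above 40% but not a hit on visual review; inactive = activation not above 40% and no visual hit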;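 also: percent activation is computed from the nuclear over cytoplasmic p65 intensity ratio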
PLAP act – human PLAP activation. 96,000 compounds, 1.2% hits. purified PLAP enzyme, luminescent substrate read-out; stronger effect = higher value. P05187. activation fold at 20 µM; in the data active = activation fold above about 2
Target sequence (P05187 whole entry, looked up): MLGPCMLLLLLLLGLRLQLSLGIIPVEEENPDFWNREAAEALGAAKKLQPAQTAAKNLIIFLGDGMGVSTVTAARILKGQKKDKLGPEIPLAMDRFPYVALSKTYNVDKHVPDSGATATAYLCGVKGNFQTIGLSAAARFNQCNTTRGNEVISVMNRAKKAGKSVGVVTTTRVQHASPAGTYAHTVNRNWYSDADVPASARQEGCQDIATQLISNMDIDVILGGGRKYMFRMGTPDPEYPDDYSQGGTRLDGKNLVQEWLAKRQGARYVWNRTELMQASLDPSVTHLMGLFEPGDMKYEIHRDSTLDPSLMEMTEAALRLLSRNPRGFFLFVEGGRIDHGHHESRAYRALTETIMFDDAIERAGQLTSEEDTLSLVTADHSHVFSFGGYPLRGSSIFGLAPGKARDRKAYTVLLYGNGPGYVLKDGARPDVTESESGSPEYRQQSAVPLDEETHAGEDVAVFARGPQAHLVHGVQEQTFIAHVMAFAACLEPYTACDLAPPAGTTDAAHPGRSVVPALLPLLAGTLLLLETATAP
NFkB transloc inh – blocks IL-1B driven NFkB nuclear translocation in HUVEC cells; HUVEC IL-1B NFkB p65 nuclear translocation imaging; inhibition, % at 2 µM; 94,000 compounds, 0.43% hits; AID 796;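 active = inhibition above about 30% together with a positive call from visual inspection of the well image, limit read from the data; inconclusive = inhibition above a set limit but visual check negative; inactive = inhibition not above a set limit, visual check negative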;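 also: nuclear over cytoplasmic p65 intensity ratio measured by imaging; 0% = IL-1B stimulated DMSO wells and 100% = unstimulated DMSO wells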
HUVEC tox IL1B – toxic to HUVEC cells under IL-1B stimulation; HUVEC cell count loss, Hoechst imaging, IL-1B stimulated; cell count reduction, % at 2 µM; 94,000 compounds, 0.41% hits; AID 845;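 active = cell count reduction more than 3 SD above the screen-wide mean, cut at about 70% in these data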;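 also: normalized per plate to untreated control cells as the no-loss baseline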
TNAP act mid DEA – activators of human TNAP at intermediate phosphate acceptor; purified TNAP, CDP-star luminescence, 100 mM DEA, 30 min; stronger effect = higher value; scale: 0 levamisole-inhibited, 1 vehicle-only enzyme; activation factor at 20 µM; 64,000 tested, under 10 active;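 active = activation factor of at least 2 at 20 µM, relative to controls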
Numbers without * were called inactive; ? = inconclusive; nt = no result given. Rows were chosen to be rich in hits. Some 2.1% of all compounds tested hit in one or more screens of this group.

SMILES	IL1B NFkB pot	PLAP act	NFkB transloc inh	HUVEC tox IL1B	TNAP act mid DEA
COc1ccccc1OCC(=O)NCC1CCCCC1	-96	1.2	96*	94*	0.9
Cc1cccc(OCCCCc2c(C)n[nH]c2C)c1C	3	2.4*	-3	-78	1.2
N#Cc1ccc(CNc2cnccn2)cc1	1	1.1	-1	94*	nt
CCc1nnc(NC(=O)CSc2nnc(CCc3nc4ccccc4[nH]3)n2C)s1	-4	1.2	4	8	1
COC(=O)C1=C(N)Oc2cc(C)n(CCc3ccccc3)c(=O)c2C1c1cccnc1 (configuration not stated)	2	2*	-2	-10	0.9
CCOC(=O)CC(=O)CSc1nc2ccccc2c(=O)n1-c1ccc(C(=O)NCCOC)cc1	13	1.4	-13	-7	nt
CC1CC(C)(C)CC2(C1)NC(=O)N(CC(=O)NCC(c1ccco1)N1CCCCC1)C2=O (configuration not stated)	-35	1.8	35*	8	0.9
CCN(CC)C(=O)CSc1nnc(-c2ccccc2)n1-c1ccccc1	-38	1.1	38*	-42	0.9
CCN(CC)S(=O)(=O)c1ccc(C)c(NC(=O)COC(=O)c2ccc(C)c(S(=O)(=O)N3CCOCC3)c2)c1	4	1.8	-4	-31	nt
COc1ccc(-n2nnc3c(SCC(=O)N4CCCc5ccccc54)ncnc32)cc1	nt	nt	nt	nt	0.9
O=C(CCN1CCc2ccccc2C(c2ccccc2)C1)c1ccc2c(c1)OCCO2 (configuration not stated)	-34	1.8	34*	-117	nt
Cc1c(Cl)c(C(=O)Nc2nc3ccccc3n2CCN2CCCCC2)nn1C	-5	2.5*	5	5	nt
CCN(CC)C(=O)COc1cc(C)cc2oc(=O)cc(-c3ccccc3)c12	-33	1.4	33*	5	nt
COc1ccc(NC(=O)C2CCN(S(C)(=O)=O)CC2)cc1	-43	0.8	42*	-130	nt
Cc1cc(C(=O)O)cc(S(=O)(=O)N2CCOCC2)c1C	0	1	0	-38	1
O=C(Oc1ccc(N2C(=O)CCC2=O)cc1)c1ccco1	nt	0.9	nt	nt	0.9
O=C(Nc1ccc2c(c1)OCO2)c1cccc(F)c1	-12	0.9	12	90*	0.9
COc1ccc(OC)c(NC(=O)Cn2cccc2)c1	16	1.1	-16	-6	1
CC(C)C(=O)Nc1nnc(CSCc2ccccc2F)s1	-54	0.9	54*	-6	nt
O=C(c1cc(Cl)c(=O)n(Cc2ccc(Cl)cc2)c1)N1CCOCC1	2	0.9	-2	-1	nt
COc1ccc(-n2c(COc3ccc4ccccc4c3)nnc2SCC(=O)NCc2ccco2)cc1	3	2*	-12	-22	nt
CCOC(=O)C1=C(C)Nc2ccc(C)cc2S1	-10	1	10	-4	nt
O=S(=O)(c1ccc(Oc2ccc(Br)cc2F)nc1)N1CCCCC1	-40	nt	40*	-44	0.9
Cc1cc(=O)c2cccc(Br)c2[nH]1	-30	nt	30*	90*	nt
COc1ccc(N2CCN(C(=O)CCCn3c(=O)[nH]c4cc(Cl)ccc4c3=O)CC2)cc1	nt	2*	nt	nt	nt
SMILES	IL1B NFkB pot	PLAP act	NFkB transloc inh	HUVEC tox IL1B	TNAP act mid DEA
COC(=O)C1=C(C)n2nnnc2NC1c1ccc(Cl)cc1 (configuration not stated)	42*	1	-42	-4	0.9
Cc1ccc(C2c3c(-c4ccccc4O)n[nH]c3C(=O)N2Cc2ccncc2)cc1 (configuration not stated)	32	1.7	-32	-17	1
CCOC(=O)c1ccc(Nc2nc(C(=O)OCC)nc3ccccc23)cc1	-3	0.9	3	84*	nt
CCN(CC)c1ccc2cc(-c3nc4ccccc4n3C)c(=O)oc2c1	-34	1.7	34*	59	1.7
O=C(Nc1ccc2nc(-c3ccccn3)[nH]c2c1)C1CCCCC1	-3	2.3*	3	0	nt
Cn1c(=S)[nH]c2ccccc21	33	1	-33	0	nt
O=C(CSCc1ccc(Br)cc1)N1CCOCC1	42*	1.1	-42	-16	0.9
Cc1ccc(C)c(C(=O)Cn2ncc(Cl)c(Cl)c2=O)c1	-43	1.3	43*	15	nt
COc1ccc(OC)c(NC(=S)NCc2ccco2)c1	1	nt	-1	6	nt
CCOc1ccc(NC(=O)NCCCn2c(C)nc3cc(C)c(C)cc32)cc1	-13	2.2*	13	11	nt
Cc1cc(N2CCOCC2)cc(C)[n+]1[O-]	40*	0.9	-40	-31	0.9
O=C(O)c1cc(NCc2ccc3c(c2)OCO3)ccc1N1CCOCC1	-54	1.1	54*	-24	0.9
Cc1cnc(C(=O)Nc2ccccc2-c2ccc(C)o2)cn1	12	0.9	-12	-39	1
O=C1N/C(=N\N=C\c2cccnc2)SC1Cc1ccc(SC(F)F)cc1 (configuration not stated)	-5	2.1*	5	-14	nt
Cc1cc(C)nc(NC2=NCC(=O)N2c2ccc3c(c2)OCCO3)n1	11	2*	-11	-12	1
C=CCNC(=S)NNC(=O)c1ccc2c(c1)OCO2	1	2.2*	-1	39	nt
Cc1ccc(N2CCN(c3cc(C)nc4nc(C)nn34)CC2)c(C)c1	nt	nt	nt	nt	1
Cc1cc(Cl)ccc1OCc1n[nH]c(=S)n1C1CCCCC1	-7	1.3	7	-8	nt
Cc1ccc(OCC(=O)N2CCCCCC2)c(C)c1	21	1.1	-21	86*	0.9
COCc1[nH]nc2c1C1(C(=O)N(C)c3ccccc31)C(C#N)=C(N)O2 (configuration not stated)	-3	1	3	14	0.9
CCn1cc(C(=O)OCc2ccc(F)cc2)c(=O)c2ccc(C)nc21	-6	0.9	6	86*	0.9
COc1ccc(-n2c(Cc3cccn3C)nnc2SCC(=O)NC2CCCCC2)cc1	nt	1.4	nt	nt	0.9
CCCCCCCCC(=O)NC(NC(=S)N1CCOCC1)C(Cl)(Cl)Cl (configuration not stated)	41*	nt	-41	-37	nt
CCOc1cc(CNc2ncnc3nc[nH]c23)ccc1OC	nt	2.2*	nt	nt	1.1
Cc1ccc(S(=O)(=O)N2CCSC2C(=O)O)cc1 (configuration not stated)	-7	nt	7	75*	nt
Cc1cc(C)c2nc(SC(C)C#N)cc(C)c2c1 (configuration not stated)	13	0.8	-13	-56	nt
Cc1cccc2c(=O)oc(-c3ccc4c(c3)C(=O)N(CC3CCCO3)C4=O)nc12 (configuration not stated)	11	nt	-11	-4	1
O=C1N/C(=N\N=C\c2ccc3ncccc3c2)SC1Cc1ccc(SC(F)F)cc1 (configuration not stated)	1	1.8	-1	-14	nt
c1ccc(CNc2ncnc3nc[nH]c23)cc1	5	2*	-5	-1	nt
CCC(=O)Nc1nc2ccccc2n1CCN(CC)CC	2	1.5	-2	-8	1
